Bioassay records as filed in PubChem.
fixLJ activator – activators of Burkholderia fixLJ two-component system; B. multivorans fixK-promoter GFP reporter, 18 h; active compounds read high; z-score (no concentration beside the values); actives 0.3% (n = 29,000); AID 1918990;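 active means replicate mean overnight rise in green fluorescent reporter signal, 3 or more SD over negative controls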
* hit, by the source's call. The sample as a whole holds a higher share of hits than the screen did.

SMILES | fixLJ activator
OCC1CCCN(CCNCc2ccnn2-c2ccccc2)C1 (configuration not stated) | -2.9
COC(=O)CN1C(C(=O)c2ccccc2)=C(OC(=O)c2ccc(F)cc2)c2ccccc2S1(=O)=O | 1.6
COc1ccc(-c2cc3nc(-c4ccccc4)cc(C(F)(F)F)n3n2)cc1 | 0.13
COc1ccccc1C(=O)Nc1cccc(OCc2cc(=O)n3c(C)csc3n2)c1 | -1.6
COc1ccc(C(=O)c2oc3ccccc3c2NC(=O)c2ccc(F)cc2)cc1 | -0.26
CN1C(C(=O)c2ccccc2)=C(NC(=O)c2ccccc2Br)c2ccccc2S1(=O)=O | 3.6*
COc1ccc(C(=O)Nc2cc(-c3nc4ccccc4s3)ccc2OC)cc1 | 0.46
CCOc1ccc2ncc3c(-c4cccc(OC)c4)nn(-c4ccccc4)c3c2c1 | 3.3*
CCCN1C(C(=O)c2ccccc2)=C(OC(=O)C(C)(C)C)c2ccccc2S1(=O)=O | 0.47
CCn1ccnc1CN1CCC(CNC(=O)C2CCCCC2)C1 (configuration not stated) | 1.5
Cc1ccc2nc(-c3c[nH]c4ccccc34)c(Nc3ccccc3C)n2c1 | -0.83
Cc1csc2nc(COc3cccc(NC(=O)c4ccccc4F)c3)cc(=O)n12 | 3*
COc1cccc(NC(CNS(=O)(=O)c2ccc(Cl)cc2)c2ccccc2)c1 (configuration not stated) | 4.2*
CC(C)c1ccc(-c2cccc(C(=O)NCCc3nnc(N)s3)c2)nn1 | -0.23
COc1ccccc1OCC(=O)Nc1c(C(=O)c2ccc(C)cc2)oc2ccccc12 | -2.1
Cc1ccc(Nc2c(-c3ccc(Br)o3)nc3ccccn23)cc1 | -1
CC(C)Cc1cc(C(=O)NC2COCC2Cc2ccncc2)n(C)n1 (configuration not stated) | 0.28
COc1ncccc1C(=O)N1CC(O)C(Cc2cc(C)[nH]n2)C1 (configuration not stated) | -0.85
CCCCC(=O)OC1=C(C(=O)c2ccccc2)N(C)S(=O)(=O)c2ccccc21 | 2.3
COc1ccccc1NC(=O)c1sc(-c2ccc(Cl)cc2)cc1N | 4.2*
O=C(Nc1ccccc1CN1CCOCC1)C1CCN(Cc2ccco2)CC1 | -1.3
Cc1cccnc1CC(=O)N1CCC(C(=O)N2CCOCC2)CC1 | 0.62
CCC1CN(c2nc(C)ccc2C#N)CCC(=O)N1Cc1ccccc1 (configuration not stated) | -0.51
CCc1ccc(-c2nn(-c3ccc(OC)cc3)c3c2cnc2ccc(OC)cc23)cc1 | 1.1
CN1C(C(=O)c2ccccc2)=C(NC(=O)c2ccc(F)cc2)c2ccccc2S1(=O)=O | 7.5*
SMILES | fixLJ activator
Cc1nc(SCC(=O)N2CCC(c3nc4c(C)cccc4[nH]3)CC2)n[nH]1 | -0.59
Cc1nc(C)c(C(=O)N2CCC3(CN(C(=O)c4ccc(N)nc4)CCO3)C2)o1 (configuration not stated) | -0.43
COc1ccccc1NC(=O)c1sc2nc3c(cc2c1N)CCCCCC3 | -2.2
Cc1ccc(NC(=O)c2ccccc2Br)c(C(=O)c2ccccc2)c1 | 0.54
Cc1cnc(C)c(N2CCC3(CC2)CC(=O)N(Cc2noc(C)n2)CCO3)n1 | -0.02
COc1nccc(-c2cccc(C(=O)N(C)CCCC3CCCO3)c2)c1C#N (configuration not stated) | 0.88
Cc1ccc(NC(CNS(=O)(=O)c2ccc(Cl)cc2)c2ccccc2)cc1 (configuration not stated) | -0.49
CC(C)Cc1cc(C(=O)N2CCN(CCC(=O)O)CC2)nc(=O)[nH]1 | 0.87
Nc1nc(CC(=O)NC2CCCc3nc(-c4ccccc4)ncc32)cc(=O)[nH]1 (configuration not stated) | -0.18
Cn1cc(C(NC(=O)c2ccc(F)cc2)C2CC(O)C2)cn1 (configuration not stated) | 0.19
CC1(C(=O)N2CCC(OCc3cccnc3)CC2)CC12CCNCC2 (configuration not stated) | -0.61
Cc1cccc(CN2CCC(c3nnc(CN4CCN(C)CC4)n3C)CC2)n1 | -0.92
CC(C)CCOc1ccc(CCNC(=O)c2cc(N)n[nH]2)cc1 | -0.29
CCOc1ccc(-c2nn(-c3ccc(F)cc3)c3c2cnc2ccc(F)cc23)cc1 | -1.6
CCC(=O)Nc1ccc(F)c(NC(=O)NCc2nc(CSC)no2)c1 | 0.23
O=C(CC1CC1)NC(c1cnc2ccccc2c1)C1CC(O)C1 (configuration not stated) | -0.36
Cc1ccc(CCC(=O)N2CCC3(CCC(=O)N(CCCO)C3)CC2)cc1 | -0.29
COc1ccc(-c2cc(C(F)(F)F)n3ncc(-c4ccccc4)c3n2)cc1 | 3.3*
COc1ccccc1C(=O)Nc1c(C(=O)c2ccccc2)oc2ccccc12 | 3.7*
Cc1ccccc1C(=O)Nc1cccc(OCc2cc(=O)n3c(C)csc3n2)c1 | -0.23
COc1cccc(NC(CNS(=O)(=O)c2ccc(C)cc2)c2ccccc2)c1 (configuration not stated) | 1
Cc1ccc(Nc2c(-c3c[nH]c4ccccc34)nc3ccccn23)cc1 | 4.6*
O=C(O)c1csc(CCNC(=O)N2CCCCC2c2cccnc2)n1 (configuration not stated) | -1.4
